HepG2 tox: HepG2 cytotoxicity, counter-screen for TGF-b inhibitors; HepG2 CAGA-GFP viability, ATP luminescence, 18 h; Potency, µM (series often up to 46.1 µM), for inactives: top-dose activity change, negative = cytotoxicity, hits mostly cytotoxic; actives 0.76% (n = 410,000)
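HepG2 CAGA-GFP cells (1000/well, DMEM with 1% FBS) received compound, then TGF-beta at 500 pg/mL final, and were incubated 18 hours at 37 degrees C. Viability was read by CellTiter-Glo luminescence. Media-only wells were set as complete cell-killing and DMSO as no toxicity.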
HT1080NT lethal: kills 2HG-producing HT-1080-NT fibrosarcoma cells | HT-1080-NT fibrosarcoma viability, CellTiter-Glo ATP luminescence, 48 h | Potency, µM (series often up to 46.1 µM), for the others: at the highest dose activity, negative = less viability, most hits filed as cytotoxic | actives 1.6% (n = 360,000) | AID 686970;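 further: NT is the 2HG producing partner of a matched IDH1 knockdown line; 0% = DMSO-treated cells and -100% = media-only wells without cells; nearly all actives have a fitted effect of over 55% in size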
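Luminescent CellTiter-Glo readout after 48 hours of compound exposure at 37 degrees C defined viability of HT-1080-NT cells. Activity was normalized to DMSO wells and cell-free media wells; concentration-response curves were fitted and assigned curve classes.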
HT1080 IDH1KD tx: toxicity to HT-1080 IDH1 knockdown cells (counter line) | HT-1080 IDH1 knockdown viability, ATP luminescence, 48 h | Potency, µM (highest dose often 46.1 µM), for the others: at the highest dose activity, negative = toxicity, most hits filed as cytotoxic | actives 2% (n = 360,000);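 further: 0% = DMSO wells and -100% = cell-free medium wells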
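In this qHTS, HT-1080 cells depleted of IDH1 are exposed for 48 h at 37 °C to compound titrations. Toxicity is scored from CellTiter-Glo luminescence, with DMSO as full viability and medium alone as none.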
TGFb SMAD3 inh: blocks TGF-b signaling. Potency, µM (highest dose often 46.1 µM), for the others: at the highest dose activity, negative = inhibition, actives largely listed as inhibitors. actives 1.2% (n = 410,000). HepG2 CAGA-GFP TGF-b/SMAD3 reporter, GFP fluorescence, 18 h; TGF-beta stimulated, 500 pg/mL final. AID 588855; further: on the % scale 0 is the no-effect control and ±100 the full control effect; nearly all actives have a fitted effect of over 65% in size
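HEPG2 CAGA-GFP, 1000 cells/well; 2 h settle, 37 C; cpd via pin tool; TGF-b 500 pg/mL final; 18 h, 37 C; GFP imaging ex488/em500-530; %Activity normalised to -TGF-b and +DMSO controls; CRC fit, curve class.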
DT40 TDP1 CPT: DT40-hTDP1 cell growth loss with CPT. chicken DT40 Tdp1-/-;hTDP1 cells + 20 nM CPT, ATP luminescence, 48 h. Potency, µM (top dose mostly 46.2 µM), for the others: top-dose activity change, negative = growth inhibition, usual class: inhibitors. actives 12% (n = 420,000); further: on the % scale 0 is the no-effect control and ±100 the full control effect; nearly all actives have a fitted effect of over 55% in size
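Chicken DT40 Tdp1-/- cells complemented with human TDP1, 400 cells/well, exposed to compounds plus 20 nM camptothecin for at least 48 h at 37 C; viability read as ATP content by CellTiter-Glo luminescence.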
TDP1 cell noCPT: qHTS for Inhibitors of human tyrosyl-DNA phosphodiesterase 1 (TDP1): qHTS in cells in absence of CPT | DT40 Tdp1-/- hTDP1 cells, no CPT, ATP luminescence, 48 h | Potency, µM (series often up to 46.2 µM), for inactives: top-dose activity change, negative = growth inhibition, most hits filed as inhibitors | actives 15% (n = 420,000) | AID 686978, 2013; further: on the % scale 0 is the no-effect control and ±100 the full control effect; nearly all actives have a fitted effect of over 55% in size
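Readout: luminescence from CellTiter-Glo after 30 min in the dark at RT. Cells: DT40 Tdp1-/- with stable hTDP1, 400/well. Exposure: compounds alone, ≥48 hr, 37 °C.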
The depositor's hits bear a star; ? = inconclusive; · = not tested or not shown. In the library only some 17% were active in any assay of this set; here they are far more common. The call rests on the fitted dose curve; in most records, active means well fitted curve in the direction sought with a large enough effect; inconclusive means small, poorly fitted or top-dose-only effect, or another doubt; inactive means no such curve, though single readings can be large; an effect the other way counts as inactive or inconclusive. Potency means the concentration at half of the fitted maximal effect.

SMILES	HepG2 tox	HT1080NT lethal	HT1080 IDH1KD tx	TGFb SMAD3 inh	DT40 TDP1 CPT	TDP1 cell noCPT
O=C(NN1C(=O)c2ccccc2C1=O)C1C2CCCCC21 (configuration not stated)	0%	-4%	-2%	-1%	3%	6%
CSc1ccccc1NC(=O)CCS(=O)(=O)c1nc(-c2ccc3c(c2)OCO3)cc(C(F)(F)F)n1	-83%	·	·	16µM*	8.2µM*	18µM*
CC(=O)Nc1cccc(-c2cnc(N)c(C(=O)c3cccnc3)n2)c1	-13%	-24%	-25%	10µM*	8.2µM*	10µM*
O=C(Nc1nnc(C2CCCCC2)s1)C1CCN(C(=O)c2ccco2)CC1	1%	·	·	3%	?	?
COc1cc(SC)ccc1C(=O)OCc1nc2ccsc2c(=O)[nH]1	6%	0%	-1%	3%	8.2µM*	9.2µM*
O=C(c1ccc(Cl)cc1)N1CCC(c2ccncc2)CC1	1%	·	·	-10%	?	-72%
OCCNCc1ccc(OCc2ccc(Cl)cc2Cl)cc1	22µM*	?	21µM*	?	18µM*	18µM*
CCc1sc(C(=O)Nc2ncccc2O)cc1C	0%	?	?	0%	?	?
CCOC(=O)c1cccc(NC(=O)Nc2ccc3c(c2)N(C)C(=O)c2ccccc2S3)c1	-18%	·	·	?	21µM*	?
CC(=O)c1c(C(C)=O)c(C)n(-c2nc(-c3ccccc3)c(C)s2)c1C	-17%	4%	-8%	?	?	13µM*
CCCC(=O)N(c1ccc2oc(C)c(C(C)=O)c2c1)S(=O)(=O)c1ccc(C)cc1	-23%	·	·	?	·	·
CCOc1ccc(S(=O)(=O)Nc2ccc(C(=O)N3CCCC3)cc2)cc1	-3%	0%	-2%	-1%	-10%	-3%
CCOC(=O)c1ccc(Nc2cc(C)nc(-c3ccccc3O)n2)cc1	-23%	-10%	9%	3%	?	29µM*
COc1cccc(CN2CC(C(=O)NCCc3ccccc3C(F)(F)F)CCC2=O)c1 (configuration not stated)	9%	1%	0%	-2%	-29%	5%
CN1CCN(c2nc(-c3cccs3)nc3ccccc23)CC1	-21%	?	-22%	1%	?	?
Ic1ccc(Nc2nc(NCCN3CCOCC3)nc(N3CCCC3)n2)cc1	-29%	·	·	?	11µM*	11µM*
OC1(c2cccc(C(F)(F)F)c2)CCN(c2ncnc3c2[nH]c2ccccc23)CC1	-53%	23µM*	?	?	23µM*	21µM*
Fc1ccc(-c2csc(Nc3ccccn3)n2)cc1	-37%	0%	-26%	?	16µM*	?
CCCCn1c(N)c(N(CC(C)C)C(=O)CSCc2ccc(Cl)c(Cl)c2)c(=O)[nH]c1=O	-12%	-13%	-12%	-29%	-8%	-14%
O=C(COC(=O)c1cncc(Br)c1)NC1CCCC1	5%	3%	1%	-4%	4%	9%
O=[N+]([O-])c1ccc(Sc2cccc3cccnc23)c2cccnc12	-14%	0%	4%	12%	18µM*	26µM*
